The values below come from PubChem BioAssay (NCI).

Several values for one entry are separate records, joined by “and”; a condition that tells them apart may be missing. Identical values can stand only once. About 83,000 compounds went through this panel and 20% of them were active in at least one assay; those are over-represented in the sample as a whole.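 Percent growth is the endpoint: 0 to 100 indicates growth inhibition (40 means 60% inhibition), 0 means no net growth, and negative values indicate cell death.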 Activity calls are given as the source filed them.

This experiment has as its system NCI/ADR-RES ovarian. The experiment is described as follows: NCI-60 one-dose screen, 48 h (100 = growth as untreated, 0 = no growth, -100 = all killed). The settings on record: 10 µM unless noted. On the procedure: Growth inhibition of the NCI/ADR-RES human […] tumor cell line is measured as a screen for anti-cancer activity. Cells are grown in 96 well plates and exposed to the test compound for 48 hours. Compounds are tested at a single concentration, which is 10^-5 M for most compounds. The reported endpoint is percent growth (GI% or GIPRCNT), where numbers from 0 - 100% represent growth inhibition, and numbers from -100% - 0 represent cell death. For example, a value of 40 represents 60% growth inhibition. A value of 0 means no net growth occurred over the course of the experiment. A value of -40 indicates 40% of cells at the beginning of the experiment died by the end of the experiment. A value of -100 means all cells are dead at the end of the experiment.
NCI-60 Human Tumor Cell Lines Screen was performed using the standard one-dose NCI protocol, which is described in more detail at https://dtp.cancer.gov/discovery_development/nci-60/default.htm.
Compounds with GIPRCNT values below 10 were considered active. Activity score was based on GIPRCNT using the following formula: […]
Score is 0 for GIPRCNT values of 100 or above, 50 for GIPRCNT values of 0, and 100 for GIPRCNT values of -100.
As to `NC1CCC(C(=O)O)CC1` (stereo not given), the growth is 110% (inactive) and 107% (inactive).
With `CC[C@H](CC[C@@H](C)[C@H]1CC[C@H]2[C@@H]3CC=C4C[C@@H](O)CC[C@]4(C)[C@H]3CC[C@]12C)C(C)C` the figure was -46.1% (active) and 101% (inactive); with `O=CN1CCCCC1`, 103% (inactive).
With `CCOC(=O)c1c(C)cc(=O)oc1C` the figure was 104% (inactive).
Under `O=C(Cc1ccccc1)c1ccc(O)c(Cl)c1` stands 28.5% (inactive).
As to `OCC1OC(O)C(O)C(O)C1O` (stereo not given), the growth was 101% (inactive).
Regarding `CCN(CCNS(C)(=O)=O)c1ccc(N)c(C)c1`, the growth was 90.2% (inactive) and 96.9% (inactive).
Under `CC(=O)OCC1OC(OC(C)=O)C(OC(C)=O)C(OC(C)=O)C1OC(C)=O` (stereo not given) stands 100% (inactive) and 107% (inactive).
Under `COc1cc(C(O)C2C(=O)OCC2C2(c3ccc4c(c3)OCO4)SCCCS2)cc(OC)c1OC` (stereo not given) stands 89.4% (inactive).
With `Brc1ccc(SSc2ccc(Br)cc2)cc1`, the growth was 66.2% (inactive).
With `CC1(C)COC(=S)N1` the figure was 106% (inactive); with `O=[N+]([O-])c1cccc(SSc2cccc([N+](=O)[O-])c2)c1`, 116% (inactive); with `Fc1ccc([I+]c2ccc(F)cc2)cc1`, 98.8% (inactive).
With `Cc1cc(-c2cc(C)c(O)c(C)c2)cc(C)c1O` the figure was 76% (inactive); with `NC(Cc1c[nH]c2ccccc12)C(=O)O` (stereo not given), 105% (inactive) and 111% (inactive).
With `COc1ccc2cc1Oc1ccc(cc1)C[C@H]1c3cc(c(OC)cc3CCN1C)Oc1c(OC)c(OC)cc3c1[C@H](C2)N(C)CC3` the figure was 56.8% (inactive); with `O=C1c2c(O)ccc(O)c2C(=O)c2c(NCCNCCO)ccc(NCCNCCO)c21`, 39.1% (inactive) and -9.1% (active).
For the compound `Cc1ccc(S(=O)(=O)c2ccccc2)cc1`, the growth is 21.1% (inactive).
Under `Cn1cnc([N+](=O)[O-])c1Sc1ncn[nH]1` stands 119% (inactive); under `ClCCOCCOc1ccc(C2CCCCC2)cc1`, 115% (inactive).
Under `COc1ccc(N/C=C/C2=[N+](C)c3ccccc3C2(C)C)c(OC)c1` stands 92.8% (inactive); under `CN1CNC(=O)NC1`, 109% (inactive) and 103% (inactive); under `Oc1ccc(Cc2ccccc2Cl)c(O)c1`, 91.5% (inactive).
In the case of `O=C1CSC2=NCCN12`, the growth is 94.9% (inactive) and 102% (inactive).
With `C/C(=C\c1ccccc1)c1ccccn1` the figure was 110% (inactive); with `CCCCCCCCCCNC(=O)CI`, 2.88% (active).
With `Nc1ccc2c(O)cc(S(=O)(=O)O)cc2c1` the figure was 105% (inactive); with `O=C1OC(c2ccccc2)=N/C1=C\c1ccccc1`, 99.7% (inactive).
With `Cc1cc2ccccc2cn1` the figure was 103% (inactive) and 118% (inactive); with `N#CC(C#N)N=Nc1cc(Cl)ccc1Cl`, 112% (inactive); with `COc1ccc(C(=O)CC(c2ccccc2)C(C#N)c2ccccc2)cc1` (stereo not given), 84.2% (inactive).
`CCCCOC(=O)/C=C\C(=O)NC(N)=O`: the growth was 90.8% (inactive).
With `CCCCCCCCCCCCCCCc1ccc(N)c(OC2OC(CO)C(O)C(O)C2O)c1` (stereo not given) the figure was 73% (inactive).
Turning to `CC(C)NCC(O)c1ccc(O)c(O)c1` (stereo not given), the growth was 96.3% (inactive) and 102% (inactive) and 93.8% (inactive).
For `CN(C)c1ccc(/C=C\C(=O)c2ccccc2)cc1`, the growth is 88.2% (inactive) and 85.5% (inactive) and 93.1% (inactive).
With `CCc1cc(C)cc(O)c1` the figure was 111% (inactive); with `O=C(/C=C/c1ccccc1)c1ccccc1`, 118% (inactive); with `O=C1OC(C(O)C(O)CO)C(O)=C1O` (stereo not given), 95% (inactive) and 102% (inactive).
With `CCCCOc1ccc(Nc2cc(Cl)ccc2C(=O)O)cn1` the figure was 90.4% (inactive) and 97.4% (inactive); with `c1ccc(CNCCNCc2ccccc2)cc1`, 112% (inactive).
